Compounds without any hit were thinned out: in the full panel of roughly 83,000, 20% have a hit.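 For each line, cells grew in 96-well plates with the test compound present at a single concentration for 48 hours.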 Unmarked numbers belong to inactive results. The source made the active and inactive calls. The calls were made as follows: active = growth percent below 10; inactive = the rest.

The values below come from PubChem BioAssay (NCI).

Experiment in all cases: NCI-60 one-dose screen, 48 h (100 = growth as untreated, 0 = no growth, -100 = all killed)
Conditions in all cases: 10 µM unless noted

The test system of test [1] is NCI-H23 lung.
Test [2] relates to NCI-H226 lung.
In test [3] the test system is NCI-H322M lung.
Test [4] has as its system HOP-62 NSCLC.
Test [5] concerns NCI-H460 lung.
The subject of test [6] is HOP-92 NSCLC.
For test [7], the system named is NCI-H522 lung.
Test [8] deals with A549/ATCC NSCLC.
Test [9] has as its system 786-0 renal.
The subject of test [10] is COLO 205 colon.
Test [11] relates to DU-145 prostate.
Test [12] concerns K-562 leukemia.
Test [13] deals with MALME-3M melanoma.
The subject of test [14] is MDA-MB-231 breast.
Test [15] deals with RXF 393 renal.
The test system of test [16] is SF-268 CNS.
In test [17] the test system is SF-295 CNS.
Test [18] has as its system SF-539 CNS.
In test [19] the test system is UACC-257 melanoma.
The test system of test [20] is M14 melanoma.

In the case of `CCCCCCCCCCCCCC[P+](CCCCCC)(CCCCCC)CCCCCC`, the growth was -39.3% (active) in [1]; -1.45% (active) in test [2]; -11.9% (active) in test [3]; -2.18% (active) in test [4]; -59.4% (active) in [5]; -67.1% (active) in [6]. The growth in test [7] was -71.4% (active); in [8] it was -35% (active); in test [9], -65.8% (active); in test [10], -65.4% (active); in [11], -100% (active); in [12], 39%. The growth in [13] was -83.9% (active); in test [14] it was -38.3% (active); in test [15] it was -97.7% (active); in test [16], -4.6% (active); in test [17], -68.4% (active); in [18] it was 5.67% (active). In addition, the growth in test [19] is -34.6% (active); in test [20] it was -36.5% (active).
On to `COc1ccc(NC([Se])=NC23CC4CC(CC(C4)C2)C3)cc1`, for which the growth is -23% (active) in [1]; -32.7% (active) in test [2]; 3.73% (active) in test [3]; -0.819% (active) in test [4]; -8.63% (active) in test [5]; -6.73% (active) in test [6]. The growth was -32.6% (active) in [7]; -0.959% (active) in [8]; -42.1% (active) in test [9]; -32.1% (active) in test [10]; 2.16% (active) in test [11]; 12.3% in test [12]. The growth in test [13] was -18.5% (active); in [14] it was -44.4% (active); in test [15], -41% (active); in test [16], 38.5%; in test [17], -23.6% (active); in test [18], -6.89% (active). Further, the growth was -45.5% (active) in [19] and -6.57% (active) in test [20].
`O=C1C(Cl)=C(N2CCOCC2)C(=O)c2ccccc21`: the growth in [1] was 85.2%; in test [2] it was 104%; in [3] it was 122%; in test [4] it was 105%; in [5], 101%; in [6], -75.2% (active). The growth was 75.1% in [7]; 101% in [8]; 111% in test [9]; 106% in test [10]; 114% in [11]; -36.7% (active) in test [12]. For the same compound, the growth is 48.2% in test [13]; 84.2% in test [14]; 129% in [15]; 87.6% in test [16]; 92.9% in test [17]; 117% in [18]. Besides, the results for the growth in test [19] and in test [20] were 54.4% and 105%, respectively.
`COc1ccc2c(c1)c(-c1nc(-c3c[nH]c4ncccc34)cs1)cn2CCN1CCOCC1`: the growth in test [1] is 57.3%; in test [2], 49.7%; in test [3], 57.3%; in [4], 27.4%; in [5], 40.8%; in test [6], 28.8%. Further, the growth in [7] is 44.5%; in [8], 51.2%; in [9], 55.5%; in test [10], 61.6%; in [11], 45.3%; in [12], 38.3%. The growth is 71% in test [13]; 51% in test [14]; 53.7% in test [15]; 60.9% in test [16]; 62% in test [17]; 48.2% in test [18]. For the same compound, the figures for the growth in test [19] and in test [20] were 92.1% and 49.4%, respectively.
On to `COc1ccc2c(c1)c(-c1nc(-c3cn(C)c4ncccc34)cs1)cn2CCN1CCOCC1`, for which the growth in test [1] is 40.2%; in test [2] it was 43%; in test [3], 62.3%; in [4], 12.5%; in test [5] it was 23.9%; in test [6], 31.3%. The growth in [7] is 19.9%; in test [8] it was 30.5%; in [9], 44.4%; in [10], 33.2%; in test [11], 36.3%; in test [12], 9.83% (active). Besides, the growth in test [13] is 71.5%; in [14] it was 56.8%; in [15] it was 56.7%; in test [16], 48.4%; in [17], 49.3%; in test [18] it was 48%. For the same compound, the growth in test [19] was 93.2%; in [20] it was 31.9%.
With `Cn1cc(-c2csc(-c3cn(CCN4CCOCC4)c4ccc(F)cc34)n2)c2cccnc21`, the growth in test [1] is 22.5%; in test [2], 16.6%; in test [3], 73.3%; in test [4], 8.52% (active); in test [5] it was 44.6%; in test [6], 27.2%. The growth in [7] is -0.645% (active); in [8] it was 22.5%; in test [9], 56.3%; in [10], 15.9%; in test [11], 40.1%; in test [12] it was 9.34% (active). Besides, the growth in test [13] is 53%; in test [14], 35.1%; in [15] it was 71%; in test [16], 41.7%; in test [17], 29.2%; in test [18] it was 61.5%. The figures for the growth in [19] and in test [20] were 71% and 8.08% (active), respectively.
As to `CC1(C)CN1P(=O)(N1CC1(C)C)N1CC1(C)C` (stereo not given), the growth in test [1] is 105%; in test [2] it was 109%; in [3], 111%; in test [4], 102%; in test [5] it was 112%; in [6], 103%. Moreover, the growth in test [7] was 104%; in test [8] it was 91%; in test [9], 109%; in test [10], 107%; in [11], 121%; in test [12], 109%. Also, the growth in test [13] was 110%; in test [14], 107%; in test [15] it was 119%; in test [16], 106%; in test [17], 115%; in [18] it was 109%. For the same compound, the values for the growth in test [19] and in [20] were 89.3% and 98.8%, respectively.
